# Experiments:
# Assay in all cases: PBM binding z-score (relative to random genomic background probes); higher = stronger binding; sequences stand for … in GC…GCGATTGACAGCGTAGAATGAAGG
# [1] = test system: FXR:RXRa (NR concentration 270 nM, RXRa partner concentration 90 nM)
# Outline: (§1)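 On custom Agilent 4×180K arrays, double-stranded probes with 34-nt variable regions carried direct-repeat seeds, single-nucleotide variants, half-site ablations or random human genomic background. Ligand-free nuclear receptor dimers were applied for 1 h, and binding was read with antibodies against each partner (one per run). Binding z-scores come from regression-normalized fluorescence, with the random background probes as reference.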
# [2] = test system: LXRa:RXRa (NR concentration 270 nM, RXRa partner concentration 90 nM)
# Outline: as §1
# [3] = test system: LXRa homodimer (NR concentration 270 nM)
# Outline: as §1
# [4] = test system: LXRb:RXRa (NR concentration 270 nM, RXRa partner concentration 90 nM)
# Outline: as §1
# [5] = test system: LXRb homodimer (NR concentration 270 nM)
# Outline: as §1
# [6] = test system: PPARa:RXRa (NR concentration 270 nM, RXRa partner concentration 90 nM)
# Outline: as §1
# [7] = test system: PPARg:RXRa (NR concentration 180 nM, RXRa partner concentration 90 nM)
# Outline: as §1
# [8] = test system: PPARg:RXRa 270nM:90nM, anti-RXR (NR concentration 270 nM, RXRa partner concentration 90 nM)
# Outline: as §1
# [9] = test system: PPARg:RXRa 30nM:10nM, anti-RXR (NR concentration 30 nM, RXRa partner concentration 10 nM)
# Outline: as §1
# [10] = test system: PPARg:RXRa 90nM:30nM, anti-RXR (NR concentration 90 nM, RXRa partner concentration 30 nM)
# Outline: as §1
# [11] = test system: PPARg:RXRa DBDmut IVT, anti-RXR (DBD mutation: RXRa K156A/R161A, NR concentration 270 nM, RXRa partner concentration 90 nM)
# Outline: as §1
# [12] = test system: PPARg:RXRa IVT, anti-PPARg (NR concentration 270 nM, RXRa partner concentration 90 nM)
# Outline: as §1
# [13] = test system: PPARg DBDmut:RXRa IVT, anti-PPARg (DBD mutation: PPARg1 K132A/R137A, NR concentration 270 nM, RXRa partner concentration 90 nM)
# Outline: as §1
# [14] = test system: PPARg DBDmut IVT, anti-PPARg (DBD mutation: PPARg1 K132A/R137A, NR concentration 270 nM)
# Outline: as §1
# [15] = test system: PPARg homodimer (NR concentration 180 nM)
# Outline: as §1
# [16] = test system: PXR:RXRa (NR concentration 270 nM, RXRa partner concentration 90 nM)
# Outline: as §1
# [17] = test system: PXR homodimer (NR concentration 270 nM)
# Outline: as §1
# [18] = test system: RARa:RXR (NR concentration 270 nM, RXRa partner concentration 90 nM)
# Outline: as §1
# [19] = test system: RARa homodimer (NR concentration 270 nM)
# Outline: as §1
# [20] = test system: RARb:RXRa (NR concentration 270 nM, RXRa partner concentration 90 nM)
# Outline: as §1
Sequence,PBM binding z-score [1],PBM binding z-score [2],PBM binding z-score [3],PBM binding z-score [4],PBM binding z-score [5],PBM binding z-score [6],PBM binding z-score [7],PBM binding z-score [8],PBM binding z-score [9],PBM binding z-score [10],PBM binding z-score [11],PBM binding z-score [12],PBM binding z-score [13],PBM binding z-score [14],PBM binding z-score [15],PBM binding z-score [16],PBM binding z-score [17],PBM binding z-score [18],PBM binding z-score [19],PBM binding z-score [20]
TAGCCTAGGTCATGCGGTCCAGTATAGTGTCGGC,4.09,2.83,0.301,1.8,-0.379,3.51,2.34,2.32,0.235,1.3,1.68,3.01,-0.501,0.0737,0.743,1.77,0.0796,2.22,-0.726,3.79
TCAGACAGGTGAAGGTCACTCAGGTACGCAGTCG,3.13,3.62,1.36,3.13,0.146,3.72,2.39,3.12,3.84,3.76,3.07,2.84,0.351,0.266,2.38,4.02,0.556,3.78,0.971,4.01
CCTAATGGGCCAAAGGTCATTGATTCCAATGCTC,5.18,5.16,3.94,4.84,1.08,6.03,11.8,9.96,11.9,12.1,3.94,6.02,0.0676,-0.678,4.32,5.26,1.81,6.51,1.99,4.57
AGAACGAGGGCAATGAGTTGATTGCACGGGTGGC,0.165,0.157,-0.593,-0.398,-0.715,1.23,1.15,0.624,-0.179,0.252,3.14,2.43,0.337,-0.0138,-0.0601,1.65,6.35,0.166,-0.231,1.89
CCTACTGGGGCATCAGGTCATTGATATCAACGTT,1.51,1.23,1.04,1.47,-0.819,3.15,4.22,4.7,2.26,4.13,5.37,6.32,1.29,0.377,2.41,1.8,0.7,2.41,0.207,2.36
AGTCAAAGTTCGGGACGAGGTAACGTAAAGCACG,0.65,0.402,-0.198,0.242,-0.3,1.08,1.85,2.33,0.491,1.33,-0.421,0.748,0.226,-0.0246,0.441,0.716,0.0422,0.869,-0.0634,1.86
TTTAGTTGGTCACGGAGGTCACACACGACGGGTA,3.66,3.83,3.02,3.45,1.48,4.21,4.64,4.76,2.06,3.63,3.69,5.36,1.78,1.9,3.37,4.93,1.92,4.96,2.05,4.08
TGTCTAAGTTCAAAGGTAACGTAAGTATCCACAC,4.9,5.21,1.95,3.38,1.12,4.85,4.52,5.15,2.77,4.68,-0.293,1.97,0.709,1.14,1.56,5.3,3.65,4.93,0.919,3.93
GATACAGGGTCAGCTAAAGGCCAGAGTATGGAAA,4.35,2.74,-0.339,2.43,-0.758,4.67,4.07,3.58,0.882,2.24,1.25,2.78,0.576,-0.417,2.2,2.68,-0.205,4.25,0.412,4.26
CCGACTGCGGCAAGGTTACCATAACGCACAGCCA,0.311,0.827,0.0346,0.9,-0.64,1.02,0.614,-0.189,-0.715,-0.26,-0.209,-0.134,-0.21,-0.256,0.4,0.562,0.00644,0.946,0.0538,0.845
CCGACTGGGGCAAGGTTACCAAAACGCACAGCCA,0.221,0.494,-0.00504,0.617,-1.39,2.07,2.78,3.62,1.01,2.6,3.12,3.53,-0.395,-0.973,0.0774,0.341,-0.627,1.09,-0.287,1.73
CCGACTGGGGAAGAAAGGTTACCATACCATCCGG,0.169,0.579,-0.0766,0.683,-0.64,2.22,1.84,3.17,1.15,2.6,-0.325,0.33,-0.996,-0.95,0.579,0.747,-0.0818,1.3,0.0486,1.23
ACTTACGGGTCACCGAGGTTATAGCACGCGTATA,7.33,5.59,1.1,4.77,0.402,6.19,7.11,6.57,3.18,5.44,4.12,5.23,2.17,1.98,3.07,5.54,3.25,6.06,1.56,4.67
TATACAGGGTCAAGGGCCAGAGTACGAATGTCGA,6.63,5.65,1.91,4.4,2.42,5.8,7.15,6.47,3.84,5.91,2.4,4.69,2.98,1.83,3.27,3.99,0.571,4.97,1.16,4.61

# Reference: the supplement of paper PMC6555819
